Measurements: PubChem BioAssay (Tox21)
Unmarked numbers belong to inactive results. Records with an inconclusive call do not appear. Where a call stands in place of a potency, no number is given. Calls of active or inactive are those of the source. Unless noted, calls come from the whole dose curve.

What was measured:
[1] = Nuclear factor erythroid 2-related factor 2/antioxidant responsive element (Nrf2/ARE) small molecule agonists: qHTS cell viability counter screen in human keratinocytes (AID 1919968; active = well fitted curve in the direction sought with a large enough effect in the repeat runs; an effect the other way counts as inactive or inconclusive; note: nearly all actives have a fitted effect of over 55% in size; note: potency is the fitted concentration of half-maximal effect)
Method in brief: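 HaCaT ARE reporter line, 1,500 cells/well; 5 h settle, 37 C/5% CO2; cpd in DMSO pinned; 23 h exposure; CellTiter-Fluor, 1 h; fluorescence.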

[2] = Nuclear factor erythroid 2-related factor 2/antioxidant responsive element (Nrf2/ARE) small molecule agonists: luciferase reporter gene qHTS assay in human keratinocytes (AID 1919969); note: nearly all actives have a fitted effect of over 35% in size; note: potency is the fitted concentration of half-maximal effect
[3] = biological target: Gonadotropin-releasing hormone receptor (Homo sapiens) (UniProt P30968); assay: Human gonadotropin-releasing hormone receptor (GnRHR) small molecule agonists, calcium flux assay in GnRHR-HEK293 cells (AID 1920063); note: nearly all actives have a fitted effect of over 35% in size; note: potency is the fitted concentration of half-maximal effect
Gonadotropin-releasing hormone receptor (Homo sapiens), sequence (P30968 whole entry, looked up): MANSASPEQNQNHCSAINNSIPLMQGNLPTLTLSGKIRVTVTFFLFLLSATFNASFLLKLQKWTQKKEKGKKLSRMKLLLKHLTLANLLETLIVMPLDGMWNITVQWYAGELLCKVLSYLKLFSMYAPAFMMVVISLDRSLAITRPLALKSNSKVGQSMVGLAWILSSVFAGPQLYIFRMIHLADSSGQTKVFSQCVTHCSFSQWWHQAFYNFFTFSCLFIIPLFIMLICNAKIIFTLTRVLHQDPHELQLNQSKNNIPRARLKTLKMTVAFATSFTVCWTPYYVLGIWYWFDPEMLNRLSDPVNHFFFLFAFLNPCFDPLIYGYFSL
Method in brief: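 GnRHR-HEK293, 1500 cells/well, 18 h 37 C/5% CO2; Ca dye 1 h 37 C; cpd pinned (DMSO), agonist mode; kinetic FL 480/540, 3 min, 1 s reads; 15 conc, n=3.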

[4] = biological target: KiSS-1 receptor (Homo sapiens) (UniProt Q969F8); assay: Human kisspeptin (KISS1R) small molecule agonists, calcium flux assay in KISS1R-HEK293 cells (AID 1920064; active = well fitted curve in the direction sought with a large enough effect in the repeat runs; an effect the other way counts as inactive or inconclusive)
KiSS-1 receptor (Homo sapiens), sequence (Q969F8 whole entry, looked up): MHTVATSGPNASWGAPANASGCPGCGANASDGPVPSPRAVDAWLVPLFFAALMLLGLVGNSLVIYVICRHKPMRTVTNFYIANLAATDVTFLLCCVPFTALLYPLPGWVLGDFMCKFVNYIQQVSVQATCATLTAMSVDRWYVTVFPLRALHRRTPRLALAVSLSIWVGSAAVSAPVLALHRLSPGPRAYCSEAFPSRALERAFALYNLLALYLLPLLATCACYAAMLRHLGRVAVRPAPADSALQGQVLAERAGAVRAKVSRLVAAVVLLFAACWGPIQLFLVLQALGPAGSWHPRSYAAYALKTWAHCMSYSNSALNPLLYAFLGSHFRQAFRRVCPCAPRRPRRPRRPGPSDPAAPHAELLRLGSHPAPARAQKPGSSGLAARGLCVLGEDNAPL
Method in brief: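 Stable human KISS1R HEK293 line; 18 h plating, 37 C/5% CO2; calcium dye 1 h 37 C; compound pin transfer; kinetic fluorescence Ex/Em 480/540, 3 min.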

[5] = G protein-coupled receptor (GPCR) small molecule agonists, calcium flux assay: HEK293 wild type cell line counter screen (AID 1920065)
Method in brief: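 Kinetic fluorescence at Ex/Em 480/540, recorded every second over 3 min, served as the read-out after compound addition. Each compound was tested at 15 concentrations in triplicate on cells pre-loaded with calcium dye for 1 h.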

[6] = p53 small molecule agonists, cell-based qHTS assay with human liver microsomes (AID 1963577)
Method in brief: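 p53RE-bla cells, 4,000/well, compound added after 5 h, with human liver microsomes 0.5 mg/mL and NADPH 0.5 mg/mL final; 16 h at 37 C, then LiveBLAzer 2 h RT, fluorescence.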

[7] = p53 small molecule agonists, cell-based qHTS assay with rat liver microsomes (AID 1963578)
Method in brief: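 p53RE-bla cells, 4,000/well, pre-incubated 5 h, then given compounds plus rat liver microsomes (0.5 mg/mL final) and NADPH (0.5 mg/mL final). Incubation 16 h at 37 C; beta-lactamase reporter read by LiveBLAzer fluorescence after 2 h at room temperature.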

[8] = p53 small molecule agonists, cell-based qHTS assay with human liver microsomes: qHTS cell viability counter screen (AID 1963579); note: nearly all actives have a fitted effect of over 45% in size; note: potency is the fitted concentration of half-maximal effect
Method in brief: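 p53RE-bla cells, 4,000/well, dosed 5 hours after plating, with human liver microsomes (0.5 mg/mL final) plus NADPH (0.5 mg/mL final), 16 hours at 37 C. Viability read as CellTiter-Glo luminescence after 30 min at room temperature.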

[9] = p53 small molecule agonists, cell-based qHTS assay with rat liver microsomes: qHTS cell viability counter screen (AID 1963580); note: nearly all actives have a fitted effect of over 45% in size; note: potency is the fitted concentration of half-maximal effect
Method in brief: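 p53RE-bla HCT-116 cells (4,000/well) rested 5 h at 37 C, then given Tox21 compounds in DMSO with rat liver microsomes (0.5 mg/mL final) plus NADPH (0.5 mg/mL final) for 16 h at 37 C. Viability read by CellTiter-Glo luminescence after 30 min at room temperature.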

[10] = p53 small molecule agonists, cell-based qHTS assay: qHTS cell viability counter screen (AID 1963581); note: nearly all actives have a fitted effect of over 45% in size; note: potency is the fitted concentration of half-maximal effect
Method in brief: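 HCT-116 p53RE-bla cells, 4,000/well, plated 5 h before compound pin transfer; 16 h at 37 C; bla substrate 2 h RT; then CellTiter-Glo, 30 min RT, luminescence.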

[11] = biological target: 5-hydroxytryptamine receptor 2A (Homo sapiens) (UniProt P28223); assay: 5-hydroxytryptamine receptor 2A (HTR2A) small molecule antagonists, cell-based qHTS assay (AID 1963586); note: nearly all actives have a fitted effect of over 45% in size
5-hydroxytryptamine receptor 2A (Homo sapiens), sequence (P28223 whole entry, looked up): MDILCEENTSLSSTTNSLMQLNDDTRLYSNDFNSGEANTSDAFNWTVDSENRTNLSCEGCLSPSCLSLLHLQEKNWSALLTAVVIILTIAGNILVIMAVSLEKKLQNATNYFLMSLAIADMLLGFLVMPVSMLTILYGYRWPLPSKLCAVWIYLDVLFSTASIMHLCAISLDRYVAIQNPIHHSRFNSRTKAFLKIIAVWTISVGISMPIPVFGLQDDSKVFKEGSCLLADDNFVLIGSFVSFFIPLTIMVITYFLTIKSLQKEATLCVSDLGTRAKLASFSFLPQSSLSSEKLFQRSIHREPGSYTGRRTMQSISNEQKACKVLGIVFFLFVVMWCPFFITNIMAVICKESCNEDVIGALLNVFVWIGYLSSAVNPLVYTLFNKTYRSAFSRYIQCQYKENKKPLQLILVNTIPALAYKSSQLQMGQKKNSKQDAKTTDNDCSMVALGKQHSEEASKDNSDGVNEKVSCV
Method in brief: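 Antagonist-mode intracellular calcium assay: DOI (4 nM) added after 5 min compound pre-incubation at room temperature to dye-loaded HTR2A-CHO cells. Fluorescence followed for 3 min, sampled every second.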

[12] = biological target: 5-hydroxytryptamine receptor 2A (Homo sapiens) (UniProt P28223); assay: 5-hydroxytryptamine receptor 2A (HTR2A) small molecule agonists, cell-based qHTS assay (AID 1963587); note: nearly all actives have a fitted effect of over 30% in size; note: potency is the fitted concentration of half-maximal effect
Method in brief: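 HTR2A-CHO cells, plated 18 h at 37 C/5% CO2, dye-loaded 1 h at 37 C; compounds in DMSO added by pin tool (agonist mode). Intracellular calcium flux read as kinetic fluorescence on FDSS over 2 min at 1 s intervals.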

[13] = biological target: Muscarinic acetylcholine receptor M1 (Homo sapiens) (UniProt P11229); assay: Cholinergic receptor muscarinic 1 (CHRM1) small molecule antagonists, cell-based qHTS assay (AID 1963588); note: nearly all actives have a fitted effect of over 40% in size; note: potency is the fitted concentration of half-maximal effect
Muscarinic acetylcholine receptor M1 (Homo sapiens), sequence (P11229 whole entry, looked up): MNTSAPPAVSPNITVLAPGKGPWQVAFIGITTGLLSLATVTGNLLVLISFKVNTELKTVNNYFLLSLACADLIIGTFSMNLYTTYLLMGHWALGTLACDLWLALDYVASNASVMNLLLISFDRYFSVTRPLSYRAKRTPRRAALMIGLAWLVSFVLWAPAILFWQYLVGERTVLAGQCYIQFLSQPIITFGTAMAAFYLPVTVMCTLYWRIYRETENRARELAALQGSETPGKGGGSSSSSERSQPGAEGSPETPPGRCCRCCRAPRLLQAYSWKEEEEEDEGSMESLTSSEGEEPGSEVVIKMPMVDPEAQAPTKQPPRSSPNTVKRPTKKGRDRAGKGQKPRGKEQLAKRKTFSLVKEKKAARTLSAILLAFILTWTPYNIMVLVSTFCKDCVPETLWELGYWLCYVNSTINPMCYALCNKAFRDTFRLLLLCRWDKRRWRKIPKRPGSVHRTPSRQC
Method in brief: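 CHRM1-CHO calcium-flux assay, antagonist mode. Cells were seeded 18 h, dye-loaded 1 h at 37 C and given compound for 5 min at RT, then acetylcholine was added at 50nM. FDSS fluorescence was read 3 min; 15 concentrations, three runs.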

[14] = biological target: Muscarinic acetylcholine receptor M1 (Homo sapiens) (UniProt P11229); assay: Cholinergic receptor muscarinic 1 (CHRM1) small molecule agonists, cell-based qHTS assay (AID 1963589); note: nearly all actives have a fitted effect of over 35% in size; note: potency is the fitted concentration of half-maximal effect
Method in brief: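 Human M1 in stable CHO line; 18 h plating, 1 h dye load 37 C; cpd added (agonist mode); Ca2+ fluorescence kinetic read, 1 s intervals; 15 conc, 3 runs.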

[15] = biological target: Beta-2 adrenergic receptor (Homo sapiens) (UniProt P07550); assay: Adrenergic beta2 receptor (ADRB2) small molecule antagonists, cell-based qHTS assay (AID 1963592); note: series mostly up to about 92 µM; nearly all actives have a fitted effect of over 50% in size
Beta-2 adrenergic receptor (Homo sapiens), sequence (P07550 whole entry, looked up): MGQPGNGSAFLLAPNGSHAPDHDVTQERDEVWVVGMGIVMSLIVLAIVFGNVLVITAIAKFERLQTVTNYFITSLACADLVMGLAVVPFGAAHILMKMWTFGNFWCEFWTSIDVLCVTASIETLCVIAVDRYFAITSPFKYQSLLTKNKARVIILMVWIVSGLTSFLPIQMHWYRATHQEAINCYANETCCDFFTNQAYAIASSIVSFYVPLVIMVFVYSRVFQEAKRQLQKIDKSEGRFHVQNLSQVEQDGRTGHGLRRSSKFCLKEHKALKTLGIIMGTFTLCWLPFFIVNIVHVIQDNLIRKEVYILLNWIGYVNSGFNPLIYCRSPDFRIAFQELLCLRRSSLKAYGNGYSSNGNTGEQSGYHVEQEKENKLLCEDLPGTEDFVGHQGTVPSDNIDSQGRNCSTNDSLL
Method in brief: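 Cells (CHO, stable ADRB2 overexpression) incubated 18-20hr at 37C; compounds added from DMSO; agonist mix (1nM isoproterenol, 100uM IBMX, 25uM Ro-20-1724) added; 0.5hr RT; d2-cAMP and anti-cAMP-cryptate added; 1hr RT; 665/615 nm read.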

[16] = biological target: D(2) dopamine receptor (Homo sapiens) (UniProt P14416); assay: Dopamine D2 receptor (DRD2) small molecule agonists, cell-based qHTS assay (AID 1963594); note: nearly all actives have a fitted effect of over 35% in size
D(2) dopamine receptor (Homo sapiens), sequence (P14416 whole entry, looked up): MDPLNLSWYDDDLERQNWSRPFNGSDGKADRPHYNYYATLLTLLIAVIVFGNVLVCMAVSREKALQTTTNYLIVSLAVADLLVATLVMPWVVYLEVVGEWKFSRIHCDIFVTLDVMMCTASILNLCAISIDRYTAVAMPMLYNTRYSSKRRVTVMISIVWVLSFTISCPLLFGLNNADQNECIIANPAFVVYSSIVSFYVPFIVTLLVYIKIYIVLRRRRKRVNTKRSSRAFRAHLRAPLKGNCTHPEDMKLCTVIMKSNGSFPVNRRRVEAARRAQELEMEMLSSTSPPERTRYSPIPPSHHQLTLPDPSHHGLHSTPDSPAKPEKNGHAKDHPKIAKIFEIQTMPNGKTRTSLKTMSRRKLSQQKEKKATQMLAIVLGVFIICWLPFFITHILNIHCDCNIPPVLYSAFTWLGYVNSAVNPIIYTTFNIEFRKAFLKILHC
Method in brief: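 HEK293 cells stably expressing DRD2 were cultured 24 h at 37 C, then given Ro20-1724 (0.1 mM final) and compounds for 10 min at room temperature. NKH477 (200nM) was then added for 30 min. cAMP was read by HTRF.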

[17] = biological target: D(2) dopamine receptor (Homo sapiens) (UniProt P14416); assay: Dopamine D2 receptor (DRD2) small molecule antagonists, cell-based qHTS assay (AID 1963595; active = well fitted inhibition curve with a large enough effect in the signal ratio in the repeat runs, with a control signal flat; the % refers to the signal ratio; note: potency is the fitted concentration of half-maximal effect)
Method in brief: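 Cells were plated and grown for 24 h at 37 °C. Ro20-1724 (0.1 mM final) went in first, then compound for 10 min. NKH477 (200 nM) with quinpirole (12 nM) followed for 30 min at RT, then HTRF detection reagents for 1 h.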

[18] = cAMP Responsive Elements (CRE) small molecule antagonists, cell-based qHTS assay (AID 1963591; active = well fitted inhibition curve with a large enough effect in the signal ratio in the repeat runs, not every such curve was filed as active; the % refers to the signal ratio)
Method in brief: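 Beta-lactamase reporter read by FRET substrate (LiveBLAzer B/G) after 2 h at room temperature. CRE-bla HEK293T cells had received compound plus 0.25 uM (final) NKH477 for 3 h at 37 °C.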

[19] = p53 small molecule agonists, cell-based qHTS assay (AID 1963582; active = well fitted activation curve with a large enough effect in the signal ratio in the repeat runs, not every such curve was filed as active; the % refers to the signal ratio)
Method in brief: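 Reporter line: p53RE-bla. Pre-incubation 5 h, 37 C, 5% CO2; compound (DMSO, pin tool) 16 h, 37 C; B/G FRET substrate 2 h RT; fluorescence intensity read.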

[20] = cAMP Responsive Elements (CRE) small molecule agonists, cell-based qHTS assay (AID 1963590)
Method in brief: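 HEK 293T CRE-bla, 2,000 cells/well, 18 h preincubation 37 C/5% CO2; cpds (DMSO) pinned, 3 h; LiveBLAzer B/G FRET substrate, 2 h RT.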

SMILES	Potency [1]	Potency [2]	Potency [3]	Potency [4]	Potency [5]	Potency [6]	Potency [7]	Potency [8]	Potency [9]	Potency [10]	Potency [11]	Potency [12]	Potency [13]	Potency [14]	Potency [15]	Potency [16]	Potency [17]	Potency [18]	Potency [19]	Potency [20]
COC(=O)C(C)N(C(=O)Cc1ccccc1)c1c(C)cccc1C (centres undefined)	inactive	inactive	inactive	inactive	inactive	inactive	inactive	inactive	inactive	inactive	inactive	inactive	inactive	inactive	inactive	inactive	inactive	–	–	–
O=C(CCl)Nc1ccccc1	21.7 µM (active)	15.4 µM (active)	inactive	inactive	inactive	inactive	inactive	inactive	inactive	inactive	inactive	inactive	inactive	inactive	inactive	inactive	inactive	inactive	–	–
CC[C@H](C)[C@H]1O[C@]2(C=C[C@@H]1C)C[C@@H]1C[C@@H](C/C=C(\C)[C@@H](O[C@H]3C[C@H](OC)[C@@H](O[C@H]4C[C@H](OC)[C@@H](NC)[C@H](C)O4)[C@H](C)O3)[C@@H](C)/C=C/C=C3\CO[C@@H]4[C@H](O)C(C)=C[C@@H](C(=O)O1)[C@]34O)O2	9.69 µM (active)	inactive	11 µM (active)	inactive	inactive	inactive	inactive	28.9 µM (active)	14.5 µM (active)	10.2 µM (active)	inactive	38.9 µM (active)	–	38.9 µM (active)	–	inactive	13.7 µM (active)	–	–	–
CC(Cl)(Cl)Cl	inactive	inactive	inactive	inactive	inactive	inactive	inactive	inactive	inactive	inactive	–	–	–	–	inactive	inactive	inactive	inactive	inactive	inactive
CC(C)(C)NCC(O)c1ccccc1Cl (centres undefined)	inactive	inactive	inactive	inactive	inactive	inactive	inactive	inactive	inactive	inactive	–	inactive	–	inactive	inactive	–	–	–	inactive	–
CCc1ccc(C(=O)NN(C(=O)c2cc(C)cc(C)c2)C(C)(C)C)cc1	inactive	inactive	inactive	inactive	inactive	inactive	inactive	inactive	inactive	inactive	inactive	inactive	2.98 µM (active)	inactive	–	inactive	inactive	–	–	–
CCN[C@@H](C)Cc1ccccc1	inactive	inactive	inactive	inactive	inactive	inactive	inactive	inactive	inactive	–	inactive	inactive	inactive	inactive	inactive	–	inactive	inactive	inactive	inactive
